Consider 6 compounds from ChEMBL document CHEMBL3988442, “University of Dundee, Small-Polar-MMV Screening Library” (2021).

What all share (parameters): scale not given: direction of the effect not stated beside the values
Assay [1] deals with Protein translocase subunit SecA (Escherichia coli (strain K12)) (UniProt P10408). The assay can be described thus: Assay to Identify E. coli SecA ATPase Inhibitors. To be noted: 30 µM. It counts as functional.
For assay [2], the target named is T1, Ubiquitin-activating enzyme e1, putative (Leishmania donovani (strain BPK282A1)) (UniProt E9BSI1).
T1 sequence (whole entry): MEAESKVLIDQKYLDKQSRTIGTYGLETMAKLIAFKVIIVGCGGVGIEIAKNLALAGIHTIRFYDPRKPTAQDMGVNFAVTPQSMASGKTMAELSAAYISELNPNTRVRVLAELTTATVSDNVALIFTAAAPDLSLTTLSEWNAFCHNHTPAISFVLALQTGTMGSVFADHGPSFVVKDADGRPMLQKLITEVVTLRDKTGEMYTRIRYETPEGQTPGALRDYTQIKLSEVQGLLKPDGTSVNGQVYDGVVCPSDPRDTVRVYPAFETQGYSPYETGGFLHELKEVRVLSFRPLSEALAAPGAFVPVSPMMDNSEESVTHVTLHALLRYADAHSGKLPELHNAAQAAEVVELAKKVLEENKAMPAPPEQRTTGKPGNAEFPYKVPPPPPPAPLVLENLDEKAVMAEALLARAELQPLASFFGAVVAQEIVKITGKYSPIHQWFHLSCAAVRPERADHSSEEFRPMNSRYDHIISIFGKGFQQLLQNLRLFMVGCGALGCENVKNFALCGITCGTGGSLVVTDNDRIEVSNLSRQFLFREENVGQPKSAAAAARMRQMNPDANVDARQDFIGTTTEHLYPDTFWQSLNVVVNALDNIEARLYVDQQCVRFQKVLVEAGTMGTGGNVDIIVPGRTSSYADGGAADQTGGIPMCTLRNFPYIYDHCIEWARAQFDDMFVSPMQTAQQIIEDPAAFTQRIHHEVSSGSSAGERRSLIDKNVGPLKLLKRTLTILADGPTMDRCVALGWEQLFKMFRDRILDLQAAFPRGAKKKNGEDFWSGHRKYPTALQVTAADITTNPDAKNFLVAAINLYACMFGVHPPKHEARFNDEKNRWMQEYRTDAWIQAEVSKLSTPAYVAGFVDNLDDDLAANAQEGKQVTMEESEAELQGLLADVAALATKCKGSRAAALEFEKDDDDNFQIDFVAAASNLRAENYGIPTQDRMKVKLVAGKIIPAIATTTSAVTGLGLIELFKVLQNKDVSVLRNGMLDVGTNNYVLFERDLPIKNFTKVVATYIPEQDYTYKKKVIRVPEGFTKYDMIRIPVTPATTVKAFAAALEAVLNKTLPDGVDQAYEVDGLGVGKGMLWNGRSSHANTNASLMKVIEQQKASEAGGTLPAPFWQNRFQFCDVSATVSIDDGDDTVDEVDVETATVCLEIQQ
The assay can be described thus: Leishmania donovani Ubiquitin Activating Enzyme (LdE1). To be noted: 30 µM. It counts as functional.

Assay [3] concerns the target T2, Aspartate--tRNA(Asp/Asn) ligase (Mycobacterium tuberculosis (strain ATCC 25618 / H37Rv)) (UniProt P9WFW3). Note: in the data most compounds retested in dose-response had high values.
T2 sequence (whole entry): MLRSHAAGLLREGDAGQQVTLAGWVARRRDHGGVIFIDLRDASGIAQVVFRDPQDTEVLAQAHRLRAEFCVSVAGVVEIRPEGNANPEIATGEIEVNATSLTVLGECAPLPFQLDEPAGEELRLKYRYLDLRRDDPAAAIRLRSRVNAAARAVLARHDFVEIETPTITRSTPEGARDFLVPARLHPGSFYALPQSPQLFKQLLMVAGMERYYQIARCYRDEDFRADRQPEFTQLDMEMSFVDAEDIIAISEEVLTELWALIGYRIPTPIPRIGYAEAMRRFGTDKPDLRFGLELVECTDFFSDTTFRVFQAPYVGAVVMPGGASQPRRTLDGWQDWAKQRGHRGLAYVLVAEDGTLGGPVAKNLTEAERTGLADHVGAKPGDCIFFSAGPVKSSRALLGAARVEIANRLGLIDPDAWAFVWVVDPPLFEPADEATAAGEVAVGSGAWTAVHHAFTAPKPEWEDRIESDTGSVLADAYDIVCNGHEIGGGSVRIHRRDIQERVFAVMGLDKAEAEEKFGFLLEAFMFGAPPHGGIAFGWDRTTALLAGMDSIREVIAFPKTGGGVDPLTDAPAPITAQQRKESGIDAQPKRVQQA
The assay can be described thus: Assay for Asp RNA synthetase-1 from Mycobacterium tuberculosis. The following applies: 30 µM. It counts as functional.

The target of assay [4] is Sialic acid-binding Ig-like lectin 9 (Homo sapiens) (UniProt Q9Y336). The experiment in a line: Hs-Siglec9 ALPHAscreen SOP 20170721. To be noted: 10 µM. In general terms: Bead proximity is the source of the signal in Alpha formats.
For assay [5], the system named is Trypanosoma cruzi. The experiment in a line: Trypanosoma cruzi phosphomannomutase and mannose-1-phosphate guanylyltransferase assay. Type of assay: functional. The following applies: 10 µM.
The target in assay [6] is T3, Arginase-2, mitochondrial (Homo sapiens) (UniProt P78540).
T3 sequence (whole entry): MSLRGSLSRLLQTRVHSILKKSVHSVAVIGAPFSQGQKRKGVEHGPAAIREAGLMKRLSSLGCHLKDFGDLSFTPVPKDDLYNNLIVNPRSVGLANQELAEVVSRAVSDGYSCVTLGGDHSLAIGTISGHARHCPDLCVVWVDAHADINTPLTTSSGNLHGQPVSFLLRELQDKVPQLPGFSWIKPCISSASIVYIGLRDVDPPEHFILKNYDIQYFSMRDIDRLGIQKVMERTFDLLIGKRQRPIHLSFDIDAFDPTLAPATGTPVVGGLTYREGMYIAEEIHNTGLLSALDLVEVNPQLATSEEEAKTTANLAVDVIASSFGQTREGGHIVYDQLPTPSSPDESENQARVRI
The experiment in a line: in vitro enzyme assay to detect the production of urea directly proportional to the activity of Arginase II. Note: in the data most compounds retested in dose-response had high values. Type of assay: functional. To be noted: 33.3 µM.

For assay [7], the target named is T4, Proteasome subunit beta (Trypanosoma cruzi) (UniProt O96673).
T4 sequence (whole entry): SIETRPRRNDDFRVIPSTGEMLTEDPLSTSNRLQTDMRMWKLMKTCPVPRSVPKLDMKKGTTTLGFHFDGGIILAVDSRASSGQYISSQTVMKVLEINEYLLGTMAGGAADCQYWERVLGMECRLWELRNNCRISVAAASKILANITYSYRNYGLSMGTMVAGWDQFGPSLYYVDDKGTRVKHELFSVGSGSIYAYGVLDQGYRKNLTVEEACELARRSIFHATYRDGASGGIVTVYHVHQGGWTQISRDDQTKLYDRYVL
The experiment in a line: Trypanosoma cruzi proteasome chymotrypsin-like activity (TcProtChymo) assay. Note: in the data most compounds retested in dose-response had high values. It counts as functional. The following applies: 9.37 µM.

Assay [8] is filed under the species Homo sapiens. The assay can be described thus: To identify inhibition of the IFN signalling (Jak-Stat) pathway via expression of an eGFP reporter gene under the control of an IFN-stimulated response element (ISRE) containing MxA promoter. It counts as functional. The following applies: 30 µM. On the technique in general: A reporter such as luciferase makes a cellular process visible.

Assay [9] addresses Shiga toxin 2 (Escherichia coli O157:H7) (UniProt P09385+P09386). The assay can be described thus: E. coli 0.157:H7 Shiga Toxin SOP - stx2 screening assay. It counts as functional. To be noted: 30 µM.
The target of assay [10] is T5, Tyrosyl-tRNA synthetase, putative (Trypanosoma cruzi (strain CL Brener)) (UniProt Q4DSP6).
T5 sequence (whole entry): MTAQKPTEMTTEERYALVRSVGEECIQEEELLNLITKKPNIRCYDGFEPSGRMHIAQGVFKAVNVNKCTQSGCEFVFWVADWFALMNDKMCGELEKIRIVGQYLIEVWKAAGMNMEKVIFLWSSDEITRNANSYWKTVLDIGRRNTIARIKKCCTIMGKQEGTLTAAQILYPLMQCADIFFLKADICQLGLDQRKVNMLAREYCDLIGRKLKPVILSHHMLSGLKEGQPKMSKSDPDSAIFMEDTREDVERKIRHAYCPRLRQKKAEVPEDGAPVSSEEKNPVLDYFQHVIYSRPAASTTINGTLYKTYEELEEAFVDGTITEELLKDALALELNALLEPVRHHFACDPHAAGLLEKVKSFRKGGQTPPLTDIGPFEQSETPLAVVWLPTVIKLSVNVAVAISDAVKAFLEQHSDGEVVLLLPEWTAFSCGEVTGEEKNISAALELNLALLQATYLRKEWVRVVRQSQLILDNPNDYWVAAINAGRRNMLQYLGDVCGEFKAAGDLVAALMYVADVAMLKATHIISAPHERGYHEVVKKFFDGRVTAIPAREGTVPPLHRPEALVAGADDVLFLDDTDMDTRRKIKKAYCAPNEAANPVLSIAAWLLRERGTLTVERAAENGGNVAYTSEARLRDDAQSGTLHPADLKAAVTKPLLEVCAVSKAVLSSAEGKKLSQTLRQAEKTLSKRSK
The experiment in a line: Trypanosoma cruzi tyrosyl tRNA synthetase (TcYRS) _High Tyrosine SOP. Note: in the data most compounds retested in dose-response had high values. Type of assay: functional. To be noted: 30 µM.

Assay [11] concerns the target T5, Tyrosyl-tRNA synthetase, putative (Trypanosoma cruzi (strain CL Brener)). The assay can be described thus: Trypanosoma cruzi tyrosyl tRNA synthetase (TcYRS) SOP. To be noted: 30 µM. Type of assay: functional.
The target in assay [12] is Chromo domain-containing protein 1 (Saccharomyces cerevisiae (strain ATCC 204508 / S288c) (Baker's yeast)) (UniProt P32657). The assay can be described thus: ScCHD-1 Enzyme Inhibition Assay. Note: in the data most compounds retested in dose-response had high values. Type of assay: functional. The following applies: 30 µM.

For part of these data: Entries with a potency or affinity are not part of this list.

Sequence of Sialic acid-binding Ig-like lectin 9 (Homo sapiens) (Q9Y336 whole entry): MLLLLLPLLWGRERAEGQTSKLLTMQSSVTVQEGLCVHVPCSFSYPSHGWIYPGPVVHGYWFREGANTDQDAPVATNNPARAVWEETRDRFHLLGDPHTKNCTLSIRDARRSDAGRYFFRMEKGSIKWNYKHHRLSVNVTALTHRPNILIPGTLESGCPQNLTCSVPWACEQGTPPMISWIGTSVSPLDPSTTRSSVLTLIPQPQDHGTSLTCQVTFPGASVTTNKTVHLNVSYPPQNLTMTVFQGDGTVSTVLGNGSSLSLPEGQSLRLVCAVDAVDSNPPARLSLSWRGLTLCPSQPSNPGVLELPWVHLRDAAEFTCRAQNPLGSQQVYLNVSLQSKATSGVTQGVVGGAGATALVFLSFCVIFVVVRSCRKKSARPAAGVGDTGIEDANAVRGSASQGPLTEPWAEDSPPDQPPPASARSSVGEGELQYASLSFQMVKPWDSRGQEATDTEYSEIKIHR
Sequence of Protein translocase subunit SecA (Escherichia coli (strain K12)) (P10408 whole entry): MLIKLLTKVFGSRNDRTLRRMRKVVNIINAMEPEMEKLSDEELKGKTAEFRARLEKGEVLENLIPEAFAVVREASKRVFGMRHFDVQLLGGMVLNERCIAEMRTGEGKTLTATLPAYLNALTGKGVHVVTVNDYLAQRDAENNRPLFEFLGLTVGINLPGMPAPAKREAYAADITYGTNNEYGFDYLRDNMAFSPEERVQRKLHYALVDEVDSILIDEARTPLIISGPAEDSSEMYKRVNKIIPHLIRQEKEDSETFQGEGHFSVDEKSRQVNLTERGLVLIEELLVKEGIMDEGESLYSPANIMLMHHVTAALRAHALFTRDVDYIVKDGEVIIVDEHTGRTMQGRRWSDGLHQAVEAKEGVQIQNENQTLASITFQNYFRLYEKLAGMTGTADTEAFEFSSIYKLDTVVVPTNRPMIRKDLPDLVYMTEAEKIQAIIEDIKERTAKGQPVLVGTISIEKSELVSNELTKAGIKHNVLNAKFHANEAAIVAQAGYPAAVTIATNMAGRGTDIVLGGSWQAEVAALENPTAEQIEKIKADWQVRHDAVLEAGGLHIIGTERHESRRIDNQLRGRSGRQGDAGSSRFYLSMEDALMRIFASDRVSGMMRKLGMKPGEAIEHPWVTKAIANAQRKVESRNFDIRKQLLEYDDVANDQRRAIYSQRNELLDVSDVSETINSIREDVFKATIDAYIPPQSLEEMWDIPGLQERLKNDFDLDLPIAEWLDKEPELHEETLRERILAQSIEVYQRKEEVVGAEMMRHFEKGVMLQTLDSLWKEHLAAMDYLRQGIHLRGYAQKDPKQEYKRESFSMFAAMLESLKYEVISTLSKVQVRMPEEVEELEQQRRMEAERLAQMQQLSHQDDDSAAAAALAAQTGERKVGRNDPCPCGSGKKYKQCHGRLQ
Sequence of Chromo domain-containing protein 1 (Saccharomyces cerevisiae (strain ATCC 204508 / S288c) (Baker's yeast)) (P32657 whole entry, the tested form may be a part): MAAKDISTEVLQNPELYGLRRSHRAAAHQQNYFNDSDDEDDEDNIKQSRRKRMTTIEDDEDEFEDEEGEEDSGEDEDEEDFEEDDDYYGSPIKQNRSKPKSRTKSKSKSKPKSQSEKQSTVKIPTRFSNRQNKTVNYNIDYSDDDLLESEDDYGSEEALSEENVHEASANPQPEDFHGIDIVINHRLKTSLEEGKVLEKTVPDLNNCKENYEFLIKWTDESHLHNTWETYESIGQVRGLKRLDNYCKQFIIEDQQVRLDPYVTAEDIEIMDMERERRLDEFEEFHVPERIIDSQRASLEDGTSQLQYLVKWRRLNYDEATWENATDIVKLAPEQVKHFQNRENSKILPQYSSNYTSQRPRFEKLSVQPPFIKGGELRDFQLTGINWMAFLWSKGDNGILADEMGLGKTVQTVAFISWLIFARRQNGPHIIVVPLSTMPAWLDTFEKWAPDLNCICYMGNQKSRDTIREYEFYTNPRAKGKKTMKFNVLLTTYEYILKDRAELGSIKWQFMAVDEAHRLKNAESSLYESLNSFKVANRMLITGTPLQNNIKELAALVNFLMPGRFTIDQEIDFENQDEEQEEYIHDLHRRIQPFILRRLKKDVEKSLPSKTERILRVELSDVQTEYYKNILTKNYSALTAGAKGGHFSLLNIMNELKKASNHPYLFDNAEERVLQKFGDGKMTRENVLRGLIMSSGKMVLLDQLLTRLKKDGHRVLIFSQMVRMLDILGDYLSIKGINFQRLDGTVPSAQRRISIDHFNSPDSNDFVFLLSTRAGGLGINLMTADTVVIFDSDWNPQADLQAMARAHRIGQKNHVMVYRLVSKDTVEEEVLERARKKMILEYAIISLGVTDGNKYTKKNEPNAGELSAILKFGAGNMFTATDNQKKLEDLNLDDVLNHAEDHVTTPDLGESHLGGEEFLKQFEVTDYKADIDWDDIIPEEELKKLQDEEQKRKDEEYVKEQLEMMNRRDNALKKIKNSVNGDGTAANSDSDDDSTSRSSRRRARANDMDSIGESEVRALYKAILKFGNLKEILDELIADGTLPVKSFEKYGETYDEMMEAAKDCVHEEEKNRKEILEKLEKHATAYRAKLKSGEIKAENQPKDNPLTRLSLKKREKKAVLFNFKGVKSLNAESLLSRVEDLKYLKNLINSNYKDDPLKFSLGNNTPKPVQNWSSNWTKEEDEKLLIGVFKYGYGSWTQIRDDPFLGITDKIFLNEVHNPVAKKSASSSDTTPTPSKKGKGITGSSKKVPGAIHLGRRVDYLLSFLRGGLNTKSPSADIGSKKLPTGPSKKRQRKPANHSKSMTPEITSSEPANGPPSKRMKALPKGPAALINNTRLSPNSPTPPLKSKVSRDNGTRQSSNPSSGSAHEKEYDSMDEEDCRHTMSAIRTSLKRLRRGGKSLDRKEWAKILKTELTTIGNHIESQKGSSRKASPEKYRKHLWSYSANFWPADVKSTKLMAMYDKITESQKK

For `c1ccc(N2CCCC3(CCN(Cc4cccs4)C3)C2)nc1` (configuration not stated), the Percent Effect is -7.4% in [1]; 16.9% in [2]; -1.46% in assay [3]; -2.35% in assay [4]; -2.81% in [5]; -0.913% in assay [6]. In addition, the Percent Effect in [7] is 10.4%; in assay [8], 17.3%; in [9], 5.58%; in [10] it was 1.93%; in assay [11], -2.5%; in assay [12], -9.64%.

On to `NC(=O)N1CC2(CCNCC2)c2cc(Cl)ccc21`, for which the Percent Effect in [1] was 0.158%; in assay [2], 1.3%; in assay [3] it was 0.933%; in assay [4], -0.465%; in assay [5], -3.38%; in [6], 4.11%. The Percent Effect was 8.84% in [7]; 10.9% in assay [8]; 4.45% in assay [9]; 0% in assay [10]; -2.5% in [11]; 2.33% in [12].

Consider `COc1ccc(Cl)cc1CC(=O)N1CCN(CCO)CC1`, for which the Percent Effect in assay [1] was -6.68%; in [2], 10.4%; in assay [3], 1.78%; in assay [4], 0.349%; in assay [5], -4.1%; in [6], 4.71%. For the same compound, the Percent Effect was 0.877% in assay [7]; 12.1% in assay [8]; -8.21% in [9]; -1.96% in assay [10]; -2.35% in assay [11]; 2.44% in assay [12].

On to `Cc1cc(CN2CC[C@H]3C[C@H](C(=O)N(C)C)O[C@@H]3C2)no1`, for which the Percent Effect in assay [1] was -4.45%; in assay [2], 3.9%; in assay [3] it was -0.0763%; in assay [4] it was 14.4%; in assay [5] it was 5.36%; in [6] it was 12.6%. In addition, the Percent Effect in assay [7] was 13.3%; in [8], -6.77%; in assay [9], -6.84%; in assay [10], 2.63%; in [11] it was -5.13%; in assay [12], 20.4%.

For the compound `CC(C)c1nccc([C@H]2C[C@@H]3CCN(Cc4ccco4)C[C@H]3O2)n1`, the Percent Effect was -6.35% in [1]; -3.9% in assay [2]; 9.38% in [3]; 3.38% in assay [4]; 4.58% in assay [5]; -7.69% in assay [6]. Further, the Percent Effect in assay [7] amounted to 14.4%; in assay [8], 3.14%; in [9] it was 5.36%; in assay [10], 6.84%; in assay [11], 15.4%; in assay [12], 1.21%.

For the compound `O=C1CC[C@H]2[C@H](CCN2Cc2ccccn2)N1CC1CCOCC1`, the Percent Effect is -3.55% in [1]; 9.09% in assay [2]; -4.23% in assay [3]; -1.65% in [4]; -5.63% in assay [5]; 2.74% in assay [6]. In addition, the Percent Effect in assay [7] is 3.35%; in [8], 8.69%; in assay [9], -14%; in [10] it was -0.966%; in [11] it was 2.5%; in [12] it was -0.494%.
